Screening data: PubChem BioAssay, National Center for Advancing Translational Sciences (NCATS)
This is a sample that favours compounds with a hit; in the whole collection about 2.3% have one here.
Tau ThT inhib: blocks human tau fibril formation measured by thioflavin T | recombinant tau K18 P301L, heparin-induced fibrillization, ThT fluorescence | Potency, µM (series often up to 57.4 µM), hits mostly inhibitors | hit rate 2.1% among 270,000; also: nearly all actives have a fitted effect of over 55% in size
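Tau K18 P301L fragment (15 uM unlabeled plus 0.24 uM Alexa 594-labeled) in 100 mM sodium acetate pH 7 with compound, fibrillization induced by 20 uM heparin for 6 hr at 37 C. Thioflavin T (30 uM) added, fluorescence read after 1 hr (ex 450, em 510 nm).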
Tau fibril FP: blocks human tau fibril formation measured by polarization. AID 1468. K18 P301L tau heparin fibrillization, Alexa594 FP, 6 h. Potency, µM (titrated, usually from 57.7 µM), most hits filed as inhibitors. hit rate 0.39% among 280,000. P10636; also: nearly all actives have a fitted effect of over 55% in size
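Human K18 P301L fragment (15 uM unlabeled plus 0.24 uM Alexa 594-labeled) in 100 mM sodium acetate pH 7 with compound, aggregation induced by 20 uM heparin for 6 hr at 37 C. ThT (30 uM) added for 1 hr, then Alexa 594 FP read.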
Tau fluor counter: counter-screen for tau fibril formation inhibitors. tau K18 P301L (four-repeat tau fragment) Alexa594 fluorescence, heparin fibrillization. Potency, µM (titrated, usually from 57.7 µM). hit rate 0.93% among 280,000. AID 1463; also: nearly all actives have a fitted effect of over 55% in size
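Human K18 P301L tau (15 uM unlabeled plus 0.24 uM Alexa 594-labeled, final) in 100 mM sodium acetate pH 7 was mixed with compound and 20 uM heparin and incubated 6 hr at 37 C.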
Coupling enz: inhibits coupling enzyme system, counter-screen for aldolase hits. coupling enzyme system counterscreen, AmpLite Red fluorescence. activity change, negative = inhibition, % at 58.2 µM, hits read low. hit rate 0.67% among 290,000; in the data active = activity change below about -30%
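Activity here indicates interference with the coupling reaction, not aldolase inhibition. Compounds at 57.5 uM final met coupling enzymes for 10 min at RT; substrate and AmpLite Red detection followed, with a 525/598 nm fluorescence read after 20 min.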
USP1 inh: inhibitors of human USP1/UAF1 deubiquitinase | O94782 | recombinant USP1/UAF1, Ub-Rhodamine cleavage fluorescence | Potency, µM (doses to about 57.1 µM), usual class: inhibitors | hit rate 0.23% among 390,000; also: nearly all actives have a fitted effect of over 60% in size
Target sequence (O94782 whole entry, looked up): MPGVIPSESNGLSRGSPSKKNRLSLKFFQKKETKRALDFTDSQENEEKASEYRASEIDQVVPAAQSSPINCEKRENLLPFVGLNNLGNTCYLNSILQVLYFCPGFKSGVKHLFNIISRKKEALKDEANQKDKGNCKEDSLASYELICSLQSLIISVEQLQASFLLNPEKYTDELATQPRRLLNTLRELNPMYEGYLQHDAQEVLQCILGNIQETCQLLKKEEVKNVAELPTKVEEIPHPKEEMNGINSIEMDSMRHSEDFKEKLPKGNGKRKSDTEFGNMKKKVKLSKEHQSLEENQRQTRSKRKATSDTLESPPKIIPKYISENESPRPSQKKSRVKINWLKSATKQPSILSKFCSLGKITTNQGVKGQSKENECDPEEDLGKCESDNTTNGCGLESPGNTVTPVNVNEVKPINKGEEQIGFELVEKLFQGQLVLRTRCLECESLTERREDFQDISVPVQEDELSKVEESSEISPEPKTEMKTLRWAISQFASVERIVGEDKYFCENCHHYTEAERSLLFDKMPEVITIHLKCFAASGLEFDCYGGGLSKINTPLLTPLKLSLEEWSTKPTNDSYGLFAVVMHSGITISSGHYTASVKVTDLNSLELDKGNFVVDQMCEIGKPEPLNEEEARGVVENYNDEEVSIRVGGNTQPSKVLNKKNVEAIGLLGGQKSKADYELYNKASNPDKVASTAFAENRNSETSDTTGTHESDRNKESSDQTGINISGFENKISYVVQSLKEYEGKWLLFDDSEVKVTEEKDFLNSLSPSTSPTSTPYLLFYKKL
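USP1/UAF1 complex at 1 nM was preincubated with compound for 15 min at room temperature, then Ub-Rho substrate (150nM final) was added. Fluorescence (480/540 nm) was read kinetically, 6 reads every 60 seconds.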
Of the large screens only hits and unclear results are named; the others gave an inactive call; [ ] = remark or other dose. Unless noted, calls follow the shape of the dose curve; as a rule, active = well fitted curve in the direction sought with a large enough effect; inconclusive = small, poorly fitted or top-dose-only effect, or another doubt; inactive = no such curve, though single readings can be large; an effect the other way counts as inactive or inconclusive.

O=[N+]([O-])c1cccc(S(=O)(=O)Nc2nc3ccccc3nc2Nc2cccc(S(=O)(=O)N3CCCCC3)c2)c1	Tau ThT inhib 16µM, Tau fluor counter inconclusive
COc1ccc2[nH]c(C(=O)c3ccccc3)cc2c1	none (no result: USP1 inh)
S=C(NNc1ccnc2cc(Cl)ccc12)Nc1ccc(Cl)cc1Cl	Tau ThT inhib 3.98µM, Tau fibril FP inconclusive, Tau fluor counter 3.98µM[quencher]
Cc1noc(/C=C/Nc2ccc(F)cc2F)c1[N+](=O)[O-]	Tau ThT inhib 3.2µM
O=C1OCC2OC(O)C(O)C(O)C2OC(=O)c2cc(O)c(O)c(O)c2-c2c(O)c(O)c3oc(=O)c4c(c(O)c(O)c5oc(=O)c2c3c54)-c2c1cc(O)c(O)c2O (centres undefined)	Tau ThT inhib 7.9µM, Tau fibril FP inconclusive, Tau fluor counter inconclusive (no result: USP1 inh)
O=C(CN1C(=O)COc2ccccc21)N1CCOCC1	none (no result: Tau ThT inhib, Tau fibril FP, Tau fluor counter, Coupling enz)
COc1ccc(NC(=S)Nc2cccc([N+](=O)[O-])c2)cc1	none
CC(=O)OC[C@@H]1O[C@@H](O/N=C2/C[C@@H](O)[C@@H](O)[C@@H]3[C@@H]4C(=O)N(C(C)(C)C)C(=O)[C@H]4CC[C@@H]23)[C@H](OC(C)=O)[C@H](OC(C)=O)[C@@H]1OC(C)=O	none (no result: USP1 inh)
C=CCOc1ccccc1CN1CCCC(CCC(=O)N(C)CCc2ccccn2)C1 (centres undefined)	none
COc1cccc([C@@H]2Oc3ccc(Br)cc3C[C@H]2O)c1	none (no result: USP1 inh)
CN(C)c1ccc(NC(=O)c2sc(SCC(=O)Nc3nccs3)nc2N)cc1	Tau ThT inhib 3.98µM, Tau fluor counter 14.1µM[quencher]
CCCCC[C@H](O)/C=C/[C@H]1OC(O)C[C@H](O)[C@@H]1C/C=C\CC(=O)O (some centres undefined)	none (no result: USP1 inh)
Cc1ccc(C(=O)O/N=C\c2ccc(N3CCOCC3)c([N+](=O)[O-])c2)cc1	Tau ThT inhib inconclusive
COc1ccccc1-n1c(SCC(=O)c2ccc(O)cc2O)nc2cc([N+](=O)[O-])ccc21	Tau fibril FP inconclusive, Tau fluor counter 10µM[quencher]
CCN(CC)c1ccc2cc(/C(N)=N/NC(=O)c3cccs3)c(=O)oc2c1	Tau ThT inhib 0.79µM (no result: USP1 inh)
O=C1/C(=C/c2ccccc2[N+](=O)[O-])COc2ccccc21	Tau ThT inhib 13µM, Tau fibril FP inconclusive, Tau fluor counter inconclusive
Cc1nnc(NC(=O)C2CC(=O)N(c3ccc4c(c3)OCCO4)C2)s1 (centres undefined)	none (no result: Tau ThT inhib, Tau fibril FP, Tau fluor counter, Coupling enz)
CCOc1ccc(/C=C(\C#N)c2nc(-c3cc4ccccc4oc3=O)cs2)c(OCC)c1	none (no result: Coupling enz)
Cc1cccc(C(=O)N2CCc3cc(CNC(=O)CCc4ccccc4)ccc32)c1	none (no result: Coupling enz)
Cc1ccc(C)c(CSc2nc3ncccc3[nH]2)c1	none (no result: Coupling enz)
Cc1cc(C)c(OCC(=O)N(Cc2ccc(N(C)C)cc2)Cc2ccco2)c(C)c1	Tau ThT inhib inconclusive, Tau fluor counter inconclusive, USP1 inh inconclusive (no result: Coupling enz)
O=C1c2cccnc2-c2ncccc21	none
CNc1ccc(/C=C2\COc3ccccc3C2=O)cc1[N+](=O)[O-]	Tau ThT inhib 1.6µM
FC(F)Sc1ccc(NC(=S)NC2CCCC2)cc1	Tau fluor counter inconclusive
O=C(/C=C/c1ccco1)NC(=S)Nc1ccc(N2CCCC2)cc1	Tau ThT inhib 3.5µM, Tau fluor counter inconclusive
Cc1cccc(-c2nc(CN3CCCC(C(=O)NCCc4ccc(Cl)cc4)C3)c(C)o2)c1 (centres undefined)	Tau ThT inhib inconclusive (no result: Coupling enz)
COC(=O)C1=C(C)N=C2SC(C#N)=C(N)N2C1c1cc(OC)c(OC)c(OC)c1 (centres undefined)	none
CNc1ccc(/C=C/C(=O)c2cccc3ccccc23)cc1[N+](=O)[O-]	Tau ThT inhib 6.3µM
CCOc1ccc(C(=O)Nc2c(C)nc(Nc3ccccc3)nc2Nc2ccccc2)cc1OCC	Tau ThT inhib inconclusive, Tau fluor counter inconclusive, USP1 inh inconclusive (no result: Coupling enz)
CCOc1ccccc1O[C@H](c1ccccc1)[C@H]1CNCCO1	none (no result: Tau ThT inhib, Tau fibril FP, Tau fluor counter, Coupling enz)
O=C(/C=C/c1ccc2c(c1)OCCCO2)c1ccc2ccccc2c1O	Tau ThT inhib 3.2µM, Tau fluor counter inconclusive
CN1CCc2c(sc3c2C(=O)NC(c2ccccc2)N3)C1 (centres undefined)	Tau ThT inhib inconclusive, Tau fibril FP inconclusive, USP1 inh inconclusive
CCCCCCn1c(=O)[nH]c2nc3cc(N)ccc3nc2c1=O	Tau ThT inhib 28.2µM, Tau fibril FP inconclusive, Tau fluor counter inconclusive, Coupling enz -39.6, USP1 inh inconclusive
Cc1noc(C)c1COc1ccc(C(=O)N2CCN(c3ccccn3)CC2)cc1	none (no result: Tau ThT inhib, Tau fibril FP, Tau fluor counter, Coupling enz)
O=C(CSc1ncc2c(n1)-c1ccc(Cl)cc1N(Cc1ccccc1)S2(=O)=O)Nc1ccccc1C(F)(F)F	none (no result: Coupling enz)
COc1cc2c(cc1OC)C1c3ccc(OC)c(OC)c3OCC1(O)C2 (centres undefined)	none (no result: Tau ThT inhib, Tau fibril FP, Tau fluor counter, Coupling enz)
O=C(O)Cn1ncc2c1-c1ccoc1CC2	Tau ThT inhib inconclusive, Tau fibril FP inconclusive, Coupling enz -38
Cc1ccc(C)c(-c2[nH]c3c(c2-c2c(-n4cccc4)n(C)c(=O)n(C)c2=O)c(=O)n(C)c(=O)n3C)c1	none (no result: Coupling enz)
O=C(NC1CCCCCC1)C1CCN(C(=O)N2CCOc3ccc(Cl)cc32)CC1	Tau ThT inhib 22µM, Tau fibril FP inconclusive, Tau fluor counter inconclusive (no result: Coupling enz)
N#CC1=C(N)n2c(s/c(=C\c3ccco3)c2=O)=C(C#N)C1c1ccco1 (centres undefined)	Tau ThT inhib 20µM, Tau fibril FP inconclusive
Cc1cccc(NC(=O)CSc2nc3ccccc3nc2N2CCCCC2)c1C	none (no result: Coupling enz)
Cc1cc2c(cc1S(=O)(=O)NCc1ccc(F)cc1)OCC(=O)N2	Tau ThT inhib inconclusive (no result: Coupling enz)
CCOC(=O)c1cc(OC(=O)c2ccccc2C)n(-c2ccccc2)n1	Tau ThT inhib inconclusive (no result: Coupling enz)
CC(=O)OC[C@@H]1O[C@@H](O/N=C2/C[C@@H](O)[C@@H](O)[C@@H]3[C@@H]4C(=O)N([C@@H](C)c5ccccc5)C(=O)[C@H]4CC[C@@H]23)[C@H](OC(C)=O)[C@H](OC(C)=O)[C@@H]1OC(C)=O	none (no result: USP1 inh)
Cc1cccc2[nH]c3c(N4CC=C(c5ccc(F)cc5)CC4)ncnc3c12	Tau ThT inhib inconclusive, Tau fibril FP inconclusive, Tau fluor counter 14µM[quencher]
O=C(O)c1cc(-c2ccc(/C=N/Nc3ccc([N+](=O)[O-])cn3)o2)ccc1Cl	Tau ThT inhib 1.3µM, Tau fluor counter inconclusive, USP1 inh inconclusive
CCOCCCNC1=C(Cl)C(=O)c2ccccc2C1=O	Tau ThT inhib 15.8µM, Tau fibril FP inconclusive, Tau fluor counter inconclusive, USP1 inh inconclusive
Cc1cc(O)c(C(C[N+](=O)[O-])c2ccc(Cl)cc2Cl)c(=O)o1 (centres undefined)	Tau ThT inhib 28µM, Tau fibril FP inconclusive
COc1ccc(C(=O)C2CCCN(C(=O)CCc3scnc3C)C2)c(C)c1 (centres undefined)	Tau ThT inhib 28.2µM
O=C1NC(c2ccccn2)Nc2sc3c(c21)CCC3 (centres undefined)	Tau ThT inhib 20µM, Tau fibril FP inconclusive
O=C(N/N=C/c1cn(-c2ccccc2)nc1-c1cc2ccccc2o1)c1c[nH]c2ccccc12	Tau fibril FP 14.1µM, Tau fluor counter inconclusive
O=C(O/N=C\c1ccc(N2CCCCC2)c([N+](=O)[O-])c1)c1ccc(Cl)cc1Cl	Tau ThT inhib 5µM
CCCCCCc1ccc(-c2ncc(N)cn2)cc1	Tau fluor counter 14.1µM[quencher]
